Where “and” joins values, the source holds several entries; their conditions need not be identical. Equal values may be shown once. Records with an inconclusive call do not appear. A call without a number means that no potency is given here. Calls of active or inactive are those of the source. Calls come from the whole dose curve; as a rule, active = well fitted inhibition curve with a large enough effect; inconclusive = small, poorly fitted or top-dose-only effect; inactive = flat fitted curve, though single readings scatter.

40 compounds from PubChem BioAssay (NCATS) can be followed below.
Potency is the fitted concentration of half-maximal effect.

Sequence of Ubiquitin carboxyl-terminal hydrolase 1 (Homo sapiens) (O94782 whole entry, looked up): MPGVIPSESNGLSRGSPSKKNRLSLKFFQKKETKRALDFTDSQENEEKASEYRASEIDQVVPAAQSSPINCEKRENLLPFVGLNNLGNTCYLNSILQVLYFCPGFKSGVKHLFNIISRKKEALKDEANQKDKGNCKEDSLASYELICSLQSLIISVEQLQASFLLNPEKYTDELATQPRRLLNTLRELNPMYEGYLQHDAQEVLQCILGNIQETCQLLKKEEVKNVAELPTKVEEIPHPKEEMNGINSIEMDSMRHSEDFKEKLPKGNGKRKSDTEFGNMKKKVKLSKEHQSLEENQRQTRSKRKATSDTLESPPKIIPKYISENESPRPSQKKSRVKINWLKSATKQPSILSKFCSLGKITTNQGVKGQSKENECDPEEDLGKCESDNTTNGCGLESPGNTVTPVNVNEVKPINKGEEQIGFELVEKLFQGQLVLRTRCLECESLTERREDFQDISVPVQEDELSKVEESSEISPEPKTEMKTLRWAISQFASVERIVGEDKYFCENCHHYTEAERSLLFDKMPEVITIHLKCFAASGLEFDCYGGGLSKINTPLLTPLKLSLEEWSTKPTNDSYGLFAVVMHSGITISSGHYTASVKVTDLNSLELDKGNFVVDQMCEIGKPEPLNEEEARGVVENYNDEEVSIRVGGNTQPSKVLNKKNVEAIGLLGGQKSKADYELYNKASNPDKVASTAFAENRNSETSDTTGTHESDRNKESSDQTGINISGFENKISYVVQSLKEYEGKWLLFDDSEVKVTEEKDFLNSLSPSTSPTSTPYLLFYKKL

The test has as its target Ubiquitin carboxyl-terminal hydrolase 1 (Homo sapiens) (UniProt O94782). Kind of test: Inhibitors of USP1/UAF1: Pilot qHTS (AID 504865). Note: nearly all actives have a fitted effect of over 35% in size. The note with it: purified USP1/UAF1, Ub-rhodamine cleavage fluorescence; series mostly up to 114 µM. The procedure, abridged: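 USP1/UAF1 complex at 1 nM preincubated 15 min at room temperature with compound, then Ub-Rho substrate added at 150 nM final. Fluorescence (480/540 nm) read kinetically in 50 mM HEPES pH 7.8, 0.5 mM EDTA, 1 mM TCEP, 0.1 mg/ml BSA, 0.01% Tween-20.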
For orientation: qHTS replaces the single test concentration by a dilution series.
Take `OCc1ccccc1O`: the Potency entry is “inactive”. As to `C=C(CC)C(=O)c1ccc(OCC(=O)O)c(Cl)c1Cl`, the Potency entry is “inactive”. As for `C=CCc1ccc(O)c(OC)c1`, the Potency result is “inactive”. With `CC(C)=CCC1C(=O)N(c2ccccc2)N(c2ccccc2)C1=O` the entry was “inactive”; with `O=C(CCN1CCC(c2ccccc2)C1)c1ccc2c(c1)OCCO2` (stereo not given), “inactive”. With `Cc1cccn2c(=O)c(-c3nnn[nH]3)cnc12`, the Potency result is “inactive”. `CCOC(=O)OC(C)OC1=C(C(=O)Nc2ccccn2)N(C)S(=O)(=O)c2ccccc21` (stereo not given): the Potency result was “inactive”. The result for `CN(C)CCCOc1nn(Cc2ccccc2)c2ccccc12` reads “inactive”. Consider `CC(=O)N(O)CCCCCNC(=O)CCC(=O)N(O)CCCCCNC(=O)CCC(=O)N(O)CCCCCN`, for which the Potency result was “inactive”. The result for `CCCCC1=NC2(CCCC2)C(=O)N1Cc1ccc(-c2ccccc2-c2nn[nH]n2)cc1` reads “inactive”.

Consider `CCCCc1nc(Cl)c(CO)n1Cc1ccc(-c2ccccc2-c2nn[nH]n2)cc1`, for which the Potency entry is “inactive”. Turning to `COC1=CC(=O)C[C@@H](C)[C@]12Oc1c(Cl)c(OC)cc(OC)c1C2=O`, the Potency result was “inactive”. With `O=C(CCCN1CCC(O)(c2ccc(Br)cc2)CC1)c1ccc(F)cc1` the entry was “inactive”; with `NC(CO)(CO)CO`, “inactive”; with `CCN(CC)CCNC(=O)COc1ccc(Cl)cc1`, “inactive”. For `CCN(CC)C(=O)N1CCN(C)CC1`, the Potency result was “inactive”. As for `Clc1ccc2c(c1)CCc1cccnc1C2=C1CCNCC1`, the Potency entry is “inactive”. With `CCCCOc1ccc(C(=O)CCN2CCCCC2)cc1` the entry was “inactive”; with `Cc1c(C(N)=O)cc([N+](=O)[O-])cc1[N+](=O)[O-]`, “inactive”; with `NC(=O)C(=O)N/N=C/c1ccc([N+](=O)[O-])o1`, “inactive”.

Turning to `CN1CCN(C(c2ccccc2)c2ccccc2)CC1`, the Potency result is “inactive”. For `NC(=NCCCCCCN=C(N)/N=C(\N)Nc1ccc(Cl)cc1)/N=C(\N)Nc1ccc(Cl)cc1`, the Potency is 56.2 µM (active) and 50.1 µM (active). `CN1C(CCl)Nc2cc(Cl)c(S(N)(=O)=O)cc2S1(=O)=O` (stereo not given): the Potency result was “inactive”. With `Nc1nc2ncc(CNc3ccc(C(=O)N[C@@H](CCC(=O)O)C(=O)O)cc3)nc2c(=O)[nH]1` the entry was “inactive”; with `CO/N=C1\CN(c2nc3c(cc2F)c(=O)c(C(=O)O)cn3C2CC2)CC1CN` (stereo not given), “inactive”; with `CCN1CCN(c2cc3c(cc2F)c(=O)c(C(=O)O)cn3C2CC2)CC1`, “inactive”. As for `CN(C)/N=N/c1nc[nH]c1C(N)=O`, the Potency entry was “inactive”. Consider `O=C(O)CCCCC(=O)O`, for which the Potency result was “inactive”. For the compound `CNCC[C@@H](Oc1ccccc1C)c1ccccc1`, the Potency entry was “inactive”.

As to `C[C@H]1[C@H](NC(=O)/C(=N/OC(C)(C)C(=O)O)c2csc(N)n2)C(=O)N1S(=O)(=O)O` (stereo in doubt), the Potency entry is “inactive”.

On to `CCN1CCCC1=O`, for which the Potency entry was “inactive”. With `c1ccc(CNCCNCc2ccccc2)cc1`, the Potency result was “inactive”. For the compound `CN(C(=O)CN(CCO)CC(=O)N(C)C(C)(C)Cc1ccccc1)C(C)(C)Cc1ccccc1`, the Potency entry is “inactive”.

Regarding `CC(C)(CO)[C@@H](O)C(=O)NCCCO`, the Potency result was “inactive”.

For the compound `Cc1ccc(O)c2ncccc12`, the Potency entry is “inactive”. The result for `CCN(CCCc1ccccc1)CCCc1ccccc1` reads “inactive”; that for `CCCCCCCCCCCCCCCC[N+](C)(C)CCN(Cc1ccc(OC)cc1)c1ncccn1`, 31.6 µM (active); that for `CN1CCC(=C2c3ccccc3Sc3ccccc32)CC1`, 39.8 µM (active). As to `CC(=O)OCC(=O)[C@@]1(OC(C)=O)[C@@H](C)C[C@H]2[C@@H]3C[C@H](F)C4=CC(=O)C=C[C@]4(C)[C@@]3(F)[C@@H](O)C[C@@]21C`, the Potency result is “inactive”.

With `CC(C)COC(=O)c1ccc(N)cc1`, the Potency result was “inactive”.
